# Results taken from ChEMBL document CHEMBL4513216, “Probing the Open Global Health Chemical Diversity Library for Multistage-Active Starting Points for Next-Generation Antimalarials” (ACS Infect Dis, 2020).
# Among all 69,000 compounds or so, about 8,600 (12%) showed an effect of 50% or more. This excerpt belongs to a sample that is enriched for strong results.
# System: Plasmodium berghei
# Experiment: Screen against P. berghei liver stage (PbLuc), transformed with Luciferase, at 10uM
# Type: functional, HepG2
# Details: tested at 10 uM
row,Structure (SMILES),INHIBITION [%]
1,CN(C)C(=O)[C@H]1C[C@H]2OCC[C@H]2N(Cc2ccc(F)cc2)C1,53.2
2,O=C(O)Cn1ccc(=O)c2cc(F)ccc21,25.3
3,Cc1ccc2c(c1)OCCN2C(=O)c1ccc(=O)n(C)c1,8.48
4,O=C(NCC1CC1)c1nnc2ccc(Cl)cc2n1,5.21
5,Cc1[nH]c2c(C)ccc(C)c2c1CC(=O)NC1CCCNC1=O (configuration not stated),35.7
6,Cc1cccc(SC2CCN(Cc3nc(CC4CC4)no3)CC2)c1,11.9
7,Cc1cccnc1CN1CCOC(Cc2cccc3ccccc23)C1 (configuration not stated),42.1
8,O=C(NC1CCCC1)C1Cc2nc(-c3ccsc3)sc2N1CC1CC1 (configuration not stated),-2.35
9,CC[C@H]1CN(C(=O)c2cccc(-n3cnnc3)n2)CC[C@@]1(C)O,-0.71
10,Cn1cc(CN2CCC3(CC2)CCN(C(=O)c2cscn2)C3)cn1,38.5
11,CC(NCC(=O)NCC(=O)Nc1ccc(F)cc1)c1cccs1 (configuration not stated),0.734
12,O=C1CN(c2ccc(C(=O)N3CCc4ccccc43)cn2)CCN1,49
13,O=C(O)c1ccc(N2CCC(Oc3cccc(F)c3)CC2)nc1,32.2
14,Cc1oncc1C(=O)N1CCOCC2(CCN(c3ccccn3)C2)C1 (configuration not stated),45.1
15,O=C(c1cnn2ccccc12)N1CCCC(OCc2ccccn2)C1 (configuration not stated),15.7
16,Cc1cc(C(=O)N2CCOC(c3nc(C(C)C)n[nH]3)C2)no1 (configuration not stated),25.1
17,COC1CCCN(C(=O)NCC(F)F)C1 (configuration not stated),26.4
18,Cc1csc(N2CCC(NCC3(O)CCc4ccccc43)CC2)n1 (configuration not stated),42.6
19,CC(C)c1cc(NC(=O)CN2CCC(C(N)=O)CC2)on1,9.64
20,COc1ccc(C(=O)N2CCCC2c2cnn(C)c2)cn1 (configuration not stated),-11.9
21,CC(C)c1nccn1CCC(=O)NCC(C)(O)c1ccco1 (configuration not stated),-33.4
22,O=C(CN1CCS(=O)(=O)CC1)NC1CCCc2ccccc21 (configuration not stated),-17.2
23,CCNC(=O)C1CCN(c2cc(-c3ccccc3F)nc3ccnn23)C1 (configuration not stated),53.3
24,CN[C@@H](C)C(=O)N(Cc1cccc(C)c1)Cc1ccccc1OC,34.1
25,CC(C)c1nc2n(n1)CC(NCc1nnc(C(C)C)o1)CC2 (configuration not stated),18.9
26,Cn1nccc1CCC(=O)N1CCCC(c2cnccn2)C1 (configuration not stated),25.6

row,Structure (SMILES),INHIBITION [%]
1,CCCN1Cc2cc(Br)ccc2OCC1=O,68
2,Cc1ccc(C(=O)N2CCCC(c3nncn3C)C2)c(C)c1 (configuration not stated),45.1
3,CC(C)c1nc(CN(C)Cc2ccc(F)cc2)cs1,20.4
4,O=C(c1ccc2[nH]ccc2c1)N1Cc2nc(CN3CCCC3)oc2C1,31.4
5,COc1ncccc1C(=O)Nc1cccc(C[S+](C)[O-])c1C (configuration not stated),-32.2
6,O=C(c1ccoc1)N1CCOC2(COCCN(c3ncccn3)C2)C1 (configuration not stated),46.6
7,CC1=C(C#N)C(=O)NC(=O)/C1=C\c1c(C)[nH]n(-c2ccc(Cl)cc2)c1=O,11.5
8,N#Cc1ccc(NCCS(=O)(=O)N2CCc3ccccc32)nc1,14
9,Cn1cc(CN2CCc3ncnc(N4CCOCC4)c3CC2)cn1,5.36
10,O=C(Cc1ccccc1F)NCC1CCN(CCN2CCOCC2)C1 (configuration not stated),64.7
11,CN(C)CCC1CCN(Cc2ccn(C)c(=O)c2)CC1,-8.11
12,Cc1ccc(CN2CCCC3(CCN(Cc4ccc(C)o4)C3)C2)o1 (configuration not stated),74.7
13,COCCN1CCC(CNC(=O)Nc2ccc(SC(F)(F)F)cc2)C1 (configuration not stated),66.5
14,OC[C@@H]1CCCN1c1ccc(-c2nc(CCc3ccccc3)no2)cn1,43.9
15,COCC(O)CNc1ccc(C#N)cc1C(F)(F)F (configuration not stated),77.7
16,CCC1=N[C@@]2(CC[C@@H]3CN(CC(=O)N(C)C)C[C@@H]32)C(=O)N1CC1CC1,-3.95
17,CNC(=O)C1(C)CN(c2nc(C)cc(C)n2)CCO1 (configuration not stated),-3.94
18,COc1cccc(CN(C)CCCn2cnc3c(N)ncnc32)c1,9.84
19,COCc1cc(NCCc2ccccn2)n2nccc2n1,26.6
20,CSc1ncc(CNC(C)c2cnn(-c3ccc(F)cc3F)c2C)cn1 (configuration not stated),50.3
21,CS(=O)(=O)N1CC[C@H]2O[C@H](C(=O)NCc3cccnc3)CC[C@H]21,11.4
22,C=Cc1ccc(C(=O)N2CCCC(Nc3ccccc3)C2)cc1 (configuration not stated),50.3
23,Cn1c(C2CCCN2C(=O)CN2CSCC2=O)nc2ccccc21 (configuration not stated),59.3
24,Cc1cc(CN2CCCN(c3ccc(C#N)cc3)CC2)no1,29.17
25,Cc1nc(CN2C(=O)COC3(CCN(Cc4ccco4)CC3)C2C)cs1 (configuration not stated),-4.86
26,COc1ccc(CN2C[C@@H]3COC[C@@H](CC(=O)N4CCCC4)[C@@H]3C2)cc1,-26.5
